{
  "source": "PubChem BioAssay (Tox21)",
  "note": "Inconclusive results are not listed. Entries that show only a call come without a potency. Values without a mark were called inactive. Active and inactive are the calls of the source. The call rests on the fitted dose curve; in most records, active means well fitted cell-killing curve with a large enough effect in the repeat runs; inconclusive means weak or mixed curves, or effect the other way; inactive means no such curve, though single readings can be large or run the other way. Potency means the concentration at half of the fitted maximal effect.",
  "data": [
    {"test": "qHTS assay to identify small molecule antagonists of the retinoid-related orphan receptor gamma (ROR-gamma) signaling pathway - cell viability counter screen (AID 1159520); further: nearly all actives have a fitted effect of over 50% in size", "settings": "Tet-on RORgamma CHO cells viability, ATP luminescence, 16 h; series mostly up to 92.4 µM", "source_text": "U.S. Tox21 Program National Center for Advancing Translational Sciences [NCATS] NIH Chemical Genomics Center [NCGC] U.S. Environmental Protection Agency [EPA] National Institutes of Environmental Health Sciences [NIEHS] National Toxicology Program [NTP] U.S. Food and Drug Administration [FDA] Tox21 Assay Overview: Nuclear steroid hormone receptors are involved in many biological processes including inflammatory responses, cell proliferation, and apoptosis. Environmental factors or compounds disrupting these nuclear receptor pathways and gene expression may promote susceptibility to immunotoxicants and autoimmune diseases. One important group of these expression factors are the retinoid-related orphan receptors. To assess compounds that may interfere with the retinoid-related orphan receptor gamma (ROR-gamma) transcription factor, a cell-based luciferase assay was used. The CHO cell-based assay utilizes a TET-inducible ROR expression factor and ROR response element-LUC reporter gene. Reporter gene activity was induced using Doxycycline Hyclate and measured after 16 hr incubation. Tet-on ROR gamma CHO cells were used to screen against the Tox21 10K compound library for cytotoxicity by measuring the viability of the cells based on the quantitation of the ATP.\nTox21 Assay Protocol Summary: Tet-on ROR gamma CHO cells were dispensed at 1,000 cells in 4 uL of culture medium per well into white wall/solid bottom 1536-well plates using a Multidrop Combi (Thermo Scientific, Waltham, MA) dispenser. Following incubation at 37 C and 5% CO2 for 4 hr, 23 nL of compounds dissolved in DMSO, positive controls or DMSO only were transferred by a Pintool station (Kalypsys, San Diego, CA) and after 2 hr incubation at 37 C, one ul of 1 uM (final concentration) of Doxycycline Hyclate was added to all the wells by using a Flying Reagent Dispenser (FRD) (Aurora Discovery, San Diego, CA). After 16 hr incubation at 37 C and 5% CO2, 5 uL of CellTiter-Glo reagent (Promega Corporation, Madison, WI) was added to each assay plate using FRD. After 30 min incubation at room temperature, luminescence was quantified on a ViewLux plate reader (Perkin Elmer, Waltham, MA).", "values": [
      {"smiles": "CC(CO)(CO)C(=O)O", "Potency": "inactive"},
      {"smiles": "Nc1ccn([C@H]2CS[C@@H](CO)O2)c(=O)n1", "Potency": "inactive"},
      {"smiles": "Nc1ccc(F)cc1", "Potency": "inactive"},
      {"smiles": "C1=CCC2CC=CC2C1", "note": "(stereo not given)", "Potency": "inactive"},
      {"smiles": "CC1=CC[C@@H]2C[C@H]1C2(C)C", "activity, negative = cytotoxicity": "2.52% [at 19 µM]"},
      {"smiles": "O=[N+]([O-])C1(Br)COCOC1", "Potency": "24.3 µM (active)"},
      {"smiles": "O=C(C(=O)c1ccco1)c1ccco1", "Potency": "inactive"},
      {"smiles": "CC(=O)OCCC1CCCCC1", "Potency": "inactive"},
      {"smiles": "O=C(O)c1cc(Cl)cc(Cl)c1O", "Potency": "inactive"},
      {"smiles": "CN=C(N)NC(=O)Nc1c(C)cccc1C", "Potency": "inactive"},
      {"smiles": "CC(C(=O)O)c1ccc(C(=O)c2cccs2)cc1", "note": "(stereo not given)", "Potency": "inactive"},
      {"smiles": "CCCCCCCCCCCCCC(=O)OCC(O)CO", "note": "(stereo not given)", "Potency": "inactive"},
      {"smiles": "Nc1c(Cl)cc(Cl)cc1[N+](=O)[O-]", "Potency": "inactive"},
      {"smiles": "O=C(O)CCC(=O)c1ccc(-c2ccccc2)cc1", "Potency": "inactive"},
      {"smiles": "CCOC(=O)c1c(N)sc2c1CCN(Cc1ccccc1)C2", "Potency": "inactive"},
      {"smiles": "COc1cc(NS(=O)(=O)c2ccc(N)cc2)nc(C)n1", "Potency": "inactive"},
      {"smiles": "O=C(O)CCCc1c[nH]c2ccccc12", "Potency": "inactive"},
      {"smiles": "CC(=O)N[C@@H](Cc1ccc(O)cc1)C(=O)O", "Potency": "inactive"},
      {"smiles": "CCCCCCOC(=O)CCCCC", "Potency": "inactive"},
      {"smiles": "CCO[Si](C)(CCCOCC1CO1)OCC", "note": "(stereo not given)", "Potency": "inactive"},
      {"smiles": "CC1CCC(C(C)CS)CC1S", "note": "(stereo not given)", "Potency": "inactive"},
      {"smiles": "C=CC(=O)O", "Potency": "inactive"},
      {"smiles": "Cc1ccc(NC(=O)N(C)C)cc1NC(=O)N(C)C", "Potency": "inactive"},
      {"smiles": "CC(=O)OCC1=C(C(=O)O)N2C(=O)[C@@H](NC(=O)CSc3ccncc3)[C@H]2SC1", "Potency": "inactive"},
      {"smiles": "Cc1ccc(Nc2c(F)cccc2Cl)c(CC(=O)O)c1", "Potency": "inactive"},
      {"smiles": "CC[C@H]1OC(=O)[C@H](C)[C@@H](O[C@H]2C[C@@](C)(OC)[C@@H](O)[C@H](C)O2)[C@H](C)[C@@H](O[C@@H]2O[C@H](C)C[C@H](N(C)C)[C@H]2O)[C@](C)(O)C[C@@H](C)/C(=N\\OCOCCOC)[C@H](C)[C@@H](O)[C@]1(C)O", "Potency": "inactive"},
      {"smiles": "BrC(Br)C(Br)Br", "Potency": "inactive"},
      {"smiles": "O=C(O)CN1C(=O)c2cccc3cccc(c23)C1=O", "Potency": "inactive"},
      {"smiles": "CCCOC(=O)c1c(Cl)c(Cl)c(Cl)c(Cl)c1C(=O)OCCC", "Potency": "inactive"},
      {"smiles": "CCN(Cc1cccc(S(=O)(=O)O)c1)c1ccc(C(=C2C=CC(=[N+](CC)Cc3cccc(S(=O)(=O)O)c3)C=C2)c2ccc(O)cc2S(=O)(=O)[O-])cc1", "Potency": "10.5 µM (active)"},
      {"smiles": "CC(C)N(C)C", "Potency": "inactive"},
      {"smiles": "COc1ccc(-c2cc(=S)ss2)cc1", "Potency": "inactive"},
      {"smiles": "CCOC(=O)C(C)O", "note": "(stereo not given)", "Potency": "inactive"},
      {"smiles": "CC(C)CC(O)CC(C)C", "Potency": "inactive"},
      {"smiles": "COc1ccc(C)cc1", "Potency": "inactive"},
      {"smiles": "CCCCCC", "Potency": "inactive"},
      {"smiles": "O=C(NS(=O)(=O)/C=C/c1ccccc1)c1ccc(F)cc1Cl", "Potency": "inactive"},
      {"smiles": "CCCCCCCCCCCCCOS(=O)(=O)O", "Potency": "inactive"},
      {"smiles": "CC(=O)Oc1cccc(O)c1", "Potency": "inactive"},
      {"smiles": "CC1CCc2nccnc21", "note": "(stereo not given)", "Potency": "inactive"}
    ]}
  ]
}
